# In the supplement of paper PMC11417369:
# ± gives the standard deviation of the averaged measurements. In all, about 25,000 sequences were measured (“ln(normalized median fluorescence intensity)”: median about 8.6, highest 2% from about 10 on). The list comes from a sample in which the highest values are over-represented; it also holds similar and randomly drawn sequences.
# System: PfAP2-EXP AP2 domain (GST-tagged)
# Experiment: gcPBM binding intensity (ln(normalized median fluorescence intensity)); higher = stronger DNA binding
# In short: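 Binding intensity is defined as the maximum Masliner-normalised natural-log median intensity across replicate spots for either probe orientation. It was measured on an Agilent 4 × 180k array of primer-extended double-stranded 36-bp intergenic genomic probes and negative controls, to which GST-tagged P. falciparum DNA-binding domains made in E. coli were applied for 1 h in 1× PBS with 1% milk, 0.2 mg/ml BSA, 0.5% salmon testes DNA and 0.03% Triton X-100. Detection was by Alexa488 anti-GST antibody and scanning at 488 nm.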
row,Sequence,gcPBM binding intensity (ln)
1,ATATAAAAAAAATTTAGTACATATATATATATATAT [XGTACX_site8635],10.2 ± 0.48
2,AAATAAAATAAAAACATGCACACTTTATTTTTTTTA [CACACA_site2800],8.49 ± 0.26
3,CATAAAATATAAAACACACACACATATATATATATA [CACACA_site223],10.2 ± 0.44
4,AAAAAAAAAATTGAAAGTACACAAATGGGGTATTAT [XGTACX_site3960],8.75 ± 0.35
5,AAAAAAAATACATACACACACACACCCACATATATA [CACACA_site3561],8.75 ± 0.65
6,CATTTTAAAGAAAATACACACAAAAATAGATATATA [CACACA_site6773],8.66 ± 0.38
7,TTTTATCGTTTTTTTTTTTTTTTTTTTTTTTTTTTT [CACACA_negctrl_site1309],9.06 ± 0.092
8,CAAGAAAAGAAACACACACACATATATATATATATA [CACACA_site3881],10.1 ± 0.26
9,AAAAAACACTTAAGGTGTACCTTTTAATATAAGTAT [XGTACX_site2397],8.38 ± 0.3
10,GATAAAATGGATGGATGTACATTATTTCCATATAAT [XGTACX_site7781],8.55 ± 0.5
11,AAATATATAAAATATACACACAGTAATATATATATA [CACACA_site1385],9.52 ± 0.35
12,GCCATTAATTTATACACACACATTATGATTTTTTAT [CACACA_site754],8.86 ± 0.28
13,TTTTTCTTAAAAAATTGTACACATATATATATATAT [XGTACX_site542],10.3 ± 0.22
14,AAATTTGAAGAATATTGTACGCATAATAATTAAATA [XGTACX_site4300],8.82 ± 0.41
15,AAAAAAAAAAAAAGGTGTACATAAGTAAATTCATAT [XGTACX_site4206],8.7 ± 0.54
16,AATGTATATATGTAATGTACATATGTAATGTATATA [XGTACX_site6509],8.62 ± 0.46
17,AATATATATATACATACATGCATACATATATATATA [TGCATGCA_site784],9.8 ± 0.14
18,CAAAATAAAAAATTCACACACATATAAATATAAATA [CACACA_site7065],8.54 ± 0.24
19,TTTATAATAAAATTTTTACACACTTTAAAAAAAAAA [CACACA_site8070],8.07 ± 0.37
20,ATTTTTTATTGTTATAAAAAAAAAATTAAACAATTA [CACACA_negctrl_site1077],8.19 ± 0.46
21,ATATATATATATATAACACACGTGTATATATATGTA [CACACA_site3644],10.2 ± 0.23
22,TATTGCCCGAAACACACACACATATATATATATATA [CACACA_site2491],10.3 ± 0.2

row,Sequence,gcPBM binding intensity (ln)
1,ACTTTACGAATTAAGAGTACTTATTTAAGGAACACT [XGTACX_site7919],8.52 ± 0.37
2,ATATATATATATATATGTACATACATATTGTTTGGT [XGTACX_site2284],10.3 ± 0.76
3,TACTGATCCACATTTATACACACCTCGGTTTGTAGA [CACACA_site417],8.56 ± 0.4
4,TATATATATATAGATGCATGCAATTACATATAACAA [TGCATGCA_site118],10.2 ± 0.23
5,GTATATATGTATATGTGTACACATATTCTTAACTCA [XGTACX_site309],8.88 ± 0.33
6,GGACAAGTTTTTTACATAAATAAAAAAAATAAAAAA [XGTACX_negctrl_site125],8.44 ± 0.42
7,ATGAAGAAGTGTAAATGTACATTTTATGTAGAACAA [XGTACX_site6925],8.93 ± 0.48
8,CCTTGCCCCAGGAGTTCACACACATAATAGATTGTC [CACACA_site8138],8.82 ± 0.64
9,GTAAGAAACAGACACACACACATATAAATATAAATA [CACACA_site6515],8.77 ± 0.64
10,CATATACACGAACACACACACATATAAATAAATATA [CACACA_site6379],8.73 ± 0.46
11,TTTTTTTTTTGATGTTGTACATATATATTATATAAT [XGTACX_site2765],8.55 ± 0.4
12,TATATAGAAAACAAGGCATGCAAATAACAAATTGTG [TGCATGCA_site473],9.85 ± 0.36
13,GTTATACTCATATATACACACATATGTAAATATATA [CACACA_site5764],8.94 ± 0.58
14,TTTTTTGCTAAAAAGAGTACTAATAAAAAATTTATT [XGTACX_site5235],8.34 ± 0.34
15,AATGGATGGTCCAAATGTACATATATATATATATAT [XGTACX_site4800],10.1 ± 0.41
16,TATATATATATATATACACACATATATATATTTATA [CACACA_site627],10.3 ± 0.18
17,GAAAGAATAAAATAAACATGCAAATAAAACATAAAA [TGCATGCA_site471],9.27 ± 0.25
18,ATATATTATATAAAGTGTACAAAAAAAATATATAAA [XGTACX_site8065],8.91 ± 0.41
19,ATATATGGAAAGAGTAGTACTATTATAGGGGTGTTA [XGTACX_site6785],8.95 ± 0.64
20,TATTATTGTTGTTCATGTACACACTATAATAAAAGC [XGTACX_site8957],8.64 ± 0.4
21,ACAAAAGGGGAATACACACACATATATAAATAAATA [CACACA_site7111],8.73 ± 0.45
22,TATATATATATATGTGCACACATAATAAAAAAAAAA [CACACA_site3830],10.32 ± 0.064

row,Sequence,gcPBM binding intensity (ln)
1,AAAACATTGTTTATGTGTACATAATTATATTTACAA [XGTACX_site6926],8.45 ± 0.39
2,TACGTGAAATTATATACACACATAAATATGTCTGTA [CACACA_site3122],8.16 ± 0.36
3,AATATAATATAAGGATCACACACAAACACCCATATA [CACACA_site8084],8.91 ± 0.61
4,AACGAAATCATCAAGTGTACTAGTTTATTATTAATA [XGTACX_site6161],8.38 ± 0.42
5,GTTTTCTAGTGGGGGTGTACATATTTATATTTAATA [XGTACX_site8378],10.9 ± 0.34
6,CATTAAAAAGAAAGTTCACACACATATATATGACGG [CACACA_site8836],8.84 ± 0.57
7,ATATAATAATAAGGCACACAAATTAAAATATAAAAA [CACACA_site3710],8.79 ± 0.35
8,CATTTAAAATTTGTTTGTACATATATATATATATAT [XGTACX_site6729],10.2 ± 0.26
9,GTATTTTTAAATGACACACACATATATATATATATA [CACACA_site1662],10.2 ± 0.5
10,TTCTAGAAAACTGATCGTACAAATAAATATAGACAC [XGTACX_site2808],8.88 ± 0.28
11,ATATATATATATGTATGTACACATATTTTTTAACTT [XGTACX_site431],10.42 ± 0.042
12,GATATTACGTGTTTGGTATTTTTTGATGTTAATAGG [CACACA_negctrl_site105],8.8 ± 0.52
13,TAATATTCAATTATACGTACACATATATATATATAT [XGTACX_site4245],10.2 ± 0.2
14,CTCAACATATACGTAACACACATATATATATATATA [CACACA_site3838],10.2 ± 0.41
15,AAAAGATAATTATGCACACACACACCCCCACCCAAC [CACACA_site2570],10.67 ± 0.099
16,TACAAAAAAATAAATAATAAAAAAAAATATATATAA [XGTACX_negctrl_site344],8.38 ± 0.38
17,GGGTTAATATTTACTACACACACTTAAAATATGTAT [CACACA_site47],8.59 ± 0.47
18,ATAAAAAGGAAACACACACACACACCCATATATATA [CACACA_site904],8.73 ± 0.44
19,TTCAAATTGTTTATATGTACTTATAAAAATTGTCTG [XGTACX_site977],8.35 ± 0.42
20,ATATTTTTAGATTCAGAAAAAAGATTCAACTTACTC [CACACA_negctrl_site1357],8.25 ± 0.45
21,ATAAAATCAAAATATACACACAAGGGGGAAAATCAA [CACACA_site2809],8.96 ± 0.42
22,ATTTATTATTATATCACACATAATATATTAAATGAT [CACACA_site5821],8.28 ± 0.39

row,Sequence,gcPBM binding intensity (ln)
1,CATGTATTTTATATTACACACTAATATTATAGATAT [CACACA_site6819],8.27 ± 0.28
2,TATATAAACCCGTACACACACATATATGTATATATA [CACACA_site3507],8.91 ± 0.25
3,AAAAAAAAATTAAAAACACACATATAAATAAATATA [CACACA_site6845],8.48 ± 0.48
4,ATTATTTATATTATGGTGCATAATTTTGGGTTTCTT,8.86 ± 0.26
5,TATATATATATATATATATATATTTTTATTATATAT [XGTACX_negctrl_site89],10.2 ± 0.52
6,CCAACATATATTATCACACACATATATATATATATA [CACACA_site2016],10.2 ± 0.22
7,AATATATACATATATTGTACATATAGTTTCTTGCAT [XGTACX_site7871],8.61 ± 0.33
8,AAAATTAAATTATAAGCACACACATATATATATATA [CACACA_site9105],10.2 ± 0.52
9,ATGTATATATATATATGTACATATTTTTTATATGTA [XGTACX_site441],8.29 ± 0.25
10,ATACAAAAGGGGAATACACACACATATATATATATA [CACACA_site8694],10.1 ± 0.33
11,AAAAAAAAAAAAAACACACACACACCCACATATACA [CACACA_site2663],8.53 ± 0.2
12,ATAAATATGGAGCACACACACATAAACATACATATA [CACACA_site421],8.84 ± 0.67
13,TACAGACATACATACACACATACATACAGACATACA [CACACA_site1941],8.66 ± 0.26
14,GGAATATTAAAAAAATGTACAAAAAATAATATCCAT [XGTACX_site2596],8.97 ± 0.36
15,AACTTACTTGGACATACACACATATATATATATATA [CACACA_site2978],10.2 ± 0.44
16,ATAAAAAAAAATAGCACACATAAATATATTATATAT [CACACA_site767],8.66 ± 0.35
17,CCACTATATAAAATCACACATTTATATTATACATAT [CACACA_site4570],8.43 ± 0.4
18,TAATCATTTTTAAATTGTACAATTTATATAATAAGT [XGTACX_site6081],8.5 ± 0.26
19,AAAAATATATAAGAGAGTACATAAAATAAATTAATT [XGTACX_site1534],8.61 ± 0.41
20,ATAATAAAATAAATCACACATAATATAATGTAATAT [CACACA_site6144],8.44 ± 0.3
21,TTTTCTACATCTTGTTGTACGAAAAATAAAAAAAAT [XGTACX_site4620],8.72 ± 0.47
22,TATATATATTATATATGTACATATTATATATATATA [XGTACX_site7300],9.46 ± 0.17
